From PubChem
VACV Venus inh: inhibitors of vaccinia virus (Venus reporter); Vaccinia virus Venus reporter expression, fluorescence; Potency, µM (titrated, usually from 36.5 µM), for inactives: at the top dose activity change, negative = inhibition, hits mostly inhibitors; 330,000 tested, 0.46% active; calls by dose curve; tested in A549 cells; further: potency means the concentration at half of the fitted maximal effect; nearly all actives have a fitted effect of over 30% in size
HCMV inh: inhibitors of human cytomegalovirus. HFF cells, HCMV-luciferase reporter, 72 h; stronger effect = lower value. activity change, negative = inhibition, % at 57.5 µM. 410,000 tested, 4.5% active; in the data active means activity change below about -60%; inconclusive means no clear call, values can overlap the other calls; inactive means above about -39%
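Two-dose cell screen: HFF monolayers treated with compounds and infected with luciferase-expressing HCMV at 1 PFU/cell, 72 h at 37C, then lysed for luciferase measurement.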
VACV mCherry inh: inhibitors of vaccinia virus infection (mCherry reporter signal); Potency, µM (titrated, usually from 36.5 µM), without a hit: top-dose activity change, negative = inhibition, most hits filed as inhibitors; 310,000 tested, 0.63% active; Vaccinia virus mCherry reporter infection, fluorescence; calls by dose curve; tested in A549 cells; further: potency means the concentration at half of the fitted maximal effect; nearly all actives have a fitted effect of over 35% in size
Marburg entry inh: inhibitors of Marburg virus binding or cell entry; 300,000 tested, 1.8% active; Potency, µM (series often up to 37.8 µM), for the others: at the highest dose activity change, negative = inhibition, usual class: inhibitors; Marburg virus pseudotyped entry inhibition, cell reporter; calls by dose curve; tested in HEK293 cells; further: potency means the concentration at half of the fitted maximal effect
Lassa entry inh: blocks Lassa virus binding to or entry into cells | Lassa virus pseudotype entry inhibition, cell reporter | Potency, µM (series often up to 37.9 µM), without a hit: at the highest dose activity change, negative = inhibition, usual class: inhibitors | 300,000 tested, 1.2% active | AID 540256; calls by dose curve; tested in HEK293 cells; further: potency means the concentration at half of the fitted maximal effect; nearly all actives have a fitted effect of over 50% in size
HCV inh: HCV inhibition; Huh7.5.1 HCVcc-Cre infection, luciferase reporter, 44 h; Potency, µM (highest dose often 41.8 µM), for inactives: at the highest dose activity change, negative = inhibition, most hits filed as inhibitors; 340,000 tested, 3.4% active; AID 651820; active means well fitted inhibition curve with a large enough effect; inconclusive means small, poorly fitted or top-dose-only effect, or another doubt; inactive means no such curve, though single readings can be large or run the other way; further: potency means the concentration at half of the fitted maximal effect
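Compounds are dispensed onto cells plated 4 h earlier at 1,000 per well, with HCVcc-Cre virus (about 0.5 moi) added next. Following 44 h of culture, luminescent signal is measured for 15 sec after 15 min with substrate at room temperature.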
* = called active by the depositor; ! = not active in a repeat; [ ] = another dose, or the depositor's remark. Most compounds without a hit are left out; they make up all but 7.8% or so of the library. On the % scale 0 is the no-effect control and ±100 the full control effect.

Results for COc1ccc2cc(CN(Cc3ccco3)Cc3nnnn3C3CCCCC3)c(=O)[nH]c2c1 ?
VACV Venus inh: -27.3%; HCMV inh: -84.0*; VACV mCherry inh: -2.4%; Marburg entry inh: inconclusive; Lassa entry inh: inconclusive; HCV inh: inconclusive

What do the screens show for `O=[N+]([O-])c1cccc(/C=C/c2ccncc2)c1`?
VACV Venus inh: -2.1%; HCMV inh: -4.3; VACV mCherry inh: inconclusive; Marburg entry inh: inconclusive; Lassa entry inh: inconclusive; HCV inh: inconclusive

Results for CC(=O)N1CCSc2ccc(S(=O)(=O)NCCc3ccc(C)cc3)cc21 ?
VACV Venus inh: -15.4%; HCMV inh: 0.0; VACV mCherry inh: -20.0%; Marburg entry inh: inconclusive; Lassa entry inh: 7.94µM*; HCV inh: inconclusive

How did CC1=C(c2ccc(C)c(C)c2)S(=O)(=O)N(Cc2ccc(C(=O)NCc3ccc(C)cc3)cc2)C1=O do in these assays?
VACV Venus inh: -15.1%; HCMV inh: 2.7; VACV mCherry inh: -6.9%; Marburg entry inh: -1.6%[46.1 µM]

What do the screens show for `CCOC(=O)C(=Cc1cc(=O)c(OC)co1)C(=O)OCC`?
HCMV inh: -84.3*; Marburg entry inh: inconclusive; Lassa entry inh: inconclusive; HCV inh: 10µM*

Results for S=C(NCc1ccccc1)Nc1cccc2ccccc12 ?
VACV Venus inh: -11.0%; HCMV inh: inconclusive; VACV mCherry inh: inconclusive; Marburg entry inh: 7.1%[46.1 µM]; Lassa entry inh: inconclusive; HCV inh: 10µM*

What do the screens show for `COc1ccc(Br)cc1CC1C(=O)Nc2ccccc21` (configuration not stated)?
VACV Venus inh: inconclusive; HCMV inh: -74.0*; VACV mCherry inh: -25.6%; Marburg entry inh: inconclusive; Lassa entry inh: -1.7%[46.1 µM]

Results for O=C(CN1CCCC1c1cccs1)Nc1cc(S(=O)(=O)N2CCCCC2)ccc1Cl (configuration not stated) ?
HCMV inh: inconclusive; HCV inh: 5.01µM*

Results for Cc1ccc(C)c(N2CCN(C(=O)C3CCCCN3S(=O)(=O)c3ccc(F)cc3)CC2)c1 (configuration not stated) ?
VACV Venus inh: -22.7%; HCMV inh: -19.3; VACV mCherry inh: -9.8%; Marburg entry inh: 10µM*!; Lassa entry inh: -24.5%; HCV inh: inconclusive

How did CC1=Nc2cc(C(=O)N3CCCC3)ccc2Sc2c(C)ccc(C)c21 do in these assays?
HCMV inh: -99.6*; HCV inh: 1.5%

How did CC(c1ccccc1)n1c(-c2cccs2)nc2c(c(=O)c3ccccc3n2C)c1=O (configuration not stated) do in these assays?
VACV Venus inh: -10.5%; HCMV inh: 4.9; VACV mCherry inh: -1.3%; Marburg entry inh: 1.3%; Lassa entry inh: 5.2%; HCV inh: 14.1µM*

How did CCOc1ccccc1CNC(=O)c1nc(-c2ccc(Cl)cc2)n2c1CCCCC2 do in these assays?
VACV Venus inh: -20.6%; HCMV inh: 4.7; VACV mCherry inh: -9.8%; Lassa entry inh: -14.1%[46.1 µM]

How did COC(=O)c1cc(CNC(=O)c2sccc2-c2ccccc2)ccc1OC do in these assays?
HCMV inh: 39.6; HCV inh: 11.2µM*

Results for NC1=C(Cl)C(=O)c2ccccc2C1=O ?
VACV Venus inh: inconclusive; HCMV inh: -12.6; VACV mCherry inh: inconclusive; Marburg entry inh: inconclusive; Lassa entry inh: -10.7%; HCV inh: 8.91µM*

Results for Cc1ccccc1CN1C[C@@H]2C[C@@H](c3cnc(N4CCOCC4)s3)N3CCC[C@@]23C1=O ?
VACV Venus inh: -9.4%; HCMV inh: -75.6*; VACV mCherry inh: inactive; HCV inh: inconclusive

Results for O=S(=O)(c1ccc(Cl)cc1)N1CCN(C(=S)Nc2ccc(F)c(Cl)c2)CC1 ?
VACV Venus inh: inconclusive; HCMV inh: -61.8*; VACV mCherry inh: -20.4%; Marburg entry inh: inconclusive; Lassa entry inh: inconclusive; HCV inh: -1.2%

What do the screens show for `Cc1cc(C)c(NC(=O)C(C)n2nc(C)c3sc4ccccc4c3c2=O)c(C)c1` (configuration not stated)?
VACV Venus inh: -13.6%; HCMV inh: -4.2; VACV mCherry inh: -3.3%; Marburg entry inh: inconclusive; Lassa entry inh: -2.7%[46.1 µM]

What do the screens show for `CCn1nnnc1NCc1ccc(OCc2ccc(F)cc2Cl)c(OC)c1`?
VACV Venus inh: -13.3%; HCMV inh: -12.7; VACV mCherry inh: inconclusive; Marburg entry inh: 10µM*; Lassa entry inh: inconclusive; HCV inh: inconclusive

How did Cc1cc(NCCCN)nc(-c2ccccc2O)n1 do in these assays?
VACV Venus inh: -19.0%; HCMV inh: 68.3; Marburg entry inh: -1.0%; Lassa entry inh: inconclusive; HCV inh: 10µM*

Results for COc1ccccc1N1CCN(C(=O)C2CCN(S(=O)(=O)Cc3ccccc3)CC2)CC1 ?
VACV Venus inh: 2.0%; HCMV inh: 7.5; VACV mCherry inh: -8.3%; Marburg entry inh: 0.6%[46.1 µM]; Lassa entry inh: -4.4%[46.1 µM]

How did Fc1cccc(-n2ncc3c2ncn2nc(Cc4ccccc4)nc32)c1 do in these assays?
VACV Venus inh: -10.2%; HCMV inh: inconclusive; VACV mCherry inh: -9.2%; Marburg entry inh: 6.9%[46.1 µM]; Lassa entry inh: 1.2%[46.1 µM]

Results for Cc1cccc(N2CCN(C(=O)CSCc3ccc(F)cc3)CC2)c1C ?
VACV Venus inh: -17.7%; HCMV inh: -26.7; VACV mCherry inh: -10.6%; Lassa entry inh: 4.3%[46.1 µM]

How did CN(CCC#N)c1ccc(/C=C/c2ccnc3ccccc23)cc1 do in these assays?
VACV Venus inh: -14.3%; VACV mCherry inh: -27.4%

What do the screens show for `Nc1nc(N)c2c(ccc3nccc32)[nH]1`?
VACV Venus inh: inconclusive; HCMV inh: -95.8*; VACV mCherry inh: inconclusive; HCV inh: inconclusive

How did CSc1nc2sc3c(c2c(=O)n1C)CCCC3 do in these assays?
VACV Venus inh: -15.7%; HCMV inh: -9.4; VACV mCherry inh: -12.8%; Marburg entry inh: 11.9%; Lassa entry inh: 1.6%; HCV inh: 11.2µM*

How did COc1cccc([C@@H]2Oc3ccc(OC)cc3[C@H](O)[C@@H]2O)c1 do in these assays?
Marburg entry inh: -6.9%[14.2 µM]

What do the screens show for `CCOc1nc2ccccc2cc1C=O`?
VACV Venus inh: -7.3%; HCMV inh: -72.9*; VACV mCherry inh: -10.6%; Marburg entry inh: 2.6%[46.1 µM]; Lassa entry inh: -5.3%; HCV inh: 1.6%

Results for Cc1ccc(C(=O)OCc2cc(=O)n3nc(CC(C)C)sc3n2)cc1 ?
VACV Venus inh: -7.7%; HCMV inh: 2.9; VACV mCherry inh: -9.5%; Lassa entry inh: 21.9%[46.1 µM]

How did CN(C)CCCNC(=S)Nc1ccc(-c2ccccc2)cc1 do in these assays?
VACV Venus inh: inconclusive; HCMV inh: 0.0; VACV mCherry inh: inconclusive; HCV inh: 11.2µM*
